# About 83,000 compounds went through this panel and 20% of them were active in at least one assay; those are over-represented in the sample as a whole.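 Single-concentration screen, 48 h exposure, 96-well plates. Endpoint: percent growth. Below 10 = active.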 Values without a mark were called inactive. Activity calls are given as the source filed them.
# Experiments:
# Assay in all cases: NCI-60 one-dose screen, 48 h (100 = growth as untreated, 0 = no growth, -100 = all killed)
# Conditions in all cases: 10 µM
# SK-MEL-2 melanoma = test system: SK-MEL-2 melanoma
# EKVX NSCLC = test system: EKVX NSCLC
# SN12C renal = test system: SN12C renal
# UO-31 renal = test system: UO-31 renal
# TK-10 renal = test system: TK-10 renal
# ACHN renal = test system: ACHN renal
# CAKI-1 renal = test system: CAKI-1 renal
# A498 renal = test system: A498 renal
# MOLT-4 leukemia = test system: MOLT-4 leukemia
# RPMI-8226 leukemia = test system: RPMI-8226 leukemia
# OVCAR-8 ovarian = test system: OVCAR-8 ovarian
# OVCAR-5 ovarian = test system: OVCAR-5 ovarian
# OVCAR-4 ovarian = test system: OVCAR-4 ovarian
# SK-OV-3 ovarian = test system: SK-OV-3 ovarian
# IGROV1 ovarian = test system: IGROV1 ovarian
# OVCAR-3 ovarian = test system: OVCAR-3 ovarian
# HS 578T breast = test system: HS 578T breast
# NCI/ADR-RES ovarian = test system: NCI/ADR-RES ovarian
# SR leukemia = test system: SR leukemia
# CCRF-CEM leukemia = test system: CCRF-CEM leukemia
Compound,growth (SK-MEL-2 melanoma),growth (EKVX NSCLC),growth (SN12C renal),growth (UO-31 renal),growth (TK-10 renal),growth (ACHN renal),growth (CAKI-1 renal),growth (A498 renal),growth (MOLT-4 leukemia),growth (RPMI-8226 leukemia),growth (OVCAR-8 ovarian),growth (OVCAR-5 ovarian),growth (OVCAR-4 ovarian),growth (SK-OV-3 ovarian),growth (IGROV1 ovarian),growth (OVCAR-3 ovarian),growth (HS 578T breast),growth (NCI/ADR-RES ovarian),growth (SR leukemia),growth (CCRF-CEM leukemia)
O=C1c2ccccc2C(=O)N1CCCCNc1ccccc1,121%,127%,50.4%,61.7%,117%,104%,101%,70.2%,49.7%,30.5%,101%,101%,107%,113%,141%,91%,103%,103%,–,–
CC[C@@H](C(=O)[C@@H](C)[C@@H](O)[C@H](C)[C@@H]1O[C@@H]([C@@H](CC)C(=O)N(CC)CC)CC[C@@H]1C)C1O[C@]2(C=CC(=O)[C@]3(CC[C@@](C)([C@H]4CC[C@](O)(CC)[C@H](C)O4)O3)O2)[C@H](C)C[C@@H]1C (stereo not given in full),11.4%,19.6%,16.8%,0.811% (active),29.1%,6.1% (active),7.58% (active),36.6%,22.7%,–,29%,29.7%,34.3%,49.8%,34.9%,21.6%,–,10.5%,41.1%,–
C=CCN(CC=C)C(=O)[C@H](CC)[C@@H]1CC[C@@H](C)[C@@H]([C@H](C)[C@@H](O)[C@@H](C)C(=O)[C@H](CC)C2O[C@]3(C=C[C@@H](O)[C@]4(CC[C@@](C)([C@H]5CC[C@](O)(CC)[C@H](C)O5)O4)O3)[C@H](C)C[C@@H]2C)O1 (stereo not given in full),-7.12% (active),-5.86% (active),6.36% (active),-12.6% (active),16.2%,5.93% (active),1.41% (active),-2.03% (active),19.4%,–,16%,31.9%,25.4%,4.44% (active),10.7%,14.6%,13.4%,1.02% (active),36.9%,–
O=C(CCCSc1nc(-c2ccccc2)cc(-c2ccc(Cl)cc2)n1)NO,16.4%,-10.5% (active),6.93% (active),-26.4% (active),21.9%,-0.78% (active),2.37% (active),-15.3% (active),11.2%,-6.47% (active),14.2%,–,22.3%,11.7%,22.3%,7.27% (active),50.9%,-22% (active),26.3%,–
CC(C)(C)OC(=O)N1CCc2c(sc3ncnc(N/N=C/c4cccc(Br)c4)c23)C1,76.1%,26.3%,50.9%,21%,56.3%,33.9%,31.4%,72.7%,18%,–,46.6%,70.5%,54.9%,62.2%,43.9%,61.5%,71.2%,42.1%,29.4%,–
CNC(=O)c1cn(C2CC2)c2cc(N3CCN(C(=O)c4cc(OC)c(OC)c(OC)c4)CC3)c(F)cc2c1=O,94.8%,91.2%,101%,79%,92.1%,99.4%,90.9%,88.4%,99.7%,97.6%,100%,96%,98.6%,103%,102%,106%,101%,96.7%,–,–
COc1cc(Cc2cc(-c3ccccc3)n[nH]c2=O)cc(OC)c1OC,56.6%,43.6%,72.9%,58.3%,75.5%,86.4%,64.6%,69%,30.9%,53.5%,75.2%,–,70.1%,71.2%,63.3%,47.2%,68.2%,28.8%,25%,–
COc1ccc(-c2csc(NC(=O)c3ccc(Cc4n[nH]c(=O)c5cccnc45)cc3)n2)cc1,110%,66.6%,89.1%,51.9%,115%,88.2%,84.5%,95.8%,97.2%,82.6%,93.8%,–,94.5%,95.1%,75.4%,103%,99.1%,94.1%,118%,–
O=c1cn[nH]c2ccc(Br)cc12,103%,108%,105%,78.9%,95.4%,103%,113%,–,86.5%,–,98.8%,108%,109%,98.6%,102%,–,–,105%,89.4%,96.1%
CCNc1nc(C(F)(F)F)nc2c1sc(=S)n2-c1ccccc1,88.1%,86.1%,100%,104%,88.8%,93.1%,93.6%,–,81.8%,–,96.1%,112%,98.2%,102%,102%,107%,107%,92.9%,83.5%,–
O=C1c2c(c3c4ccccc4n(CCCCCCN4CCOCC4)c3c3[nH]c4ccccc4c23)C(=O)N1O,110%,82.4%,75.8%,9.13% (active),111%,92.6%,96.7%,–,66.3%,–,3.72% (active),127%,103%,93%,40.6%,88.7%,106%,43.9%,-26.2% (active),–
CCn1cc(CNc2ccc(C(=O)Nc3ccc4ccccc4c3)cc2)c(C)n1,61%,36.5%,85.7%,47.1%,1.78% (active),69.5%,53.6%,–,15.5%,–,45%,94.4%,20.8%,11.8%,68%,55.9%,105%,23.3%,46.2%,–
Nc1nc(-c2cccnc2)nc2c1sc(=S)n2-c1ccccc1,101%,101%,98.6%,97.2%,93.5%,107%,98.7%,–,96.9%,–,101%,125%,128%,103%,98.1%,114%,91.4%,93.1%,113%,–
COc1ccc(-c2nn(-c3cccc(Cl)c3)cc2-c2nc(N)[nH]c(=O)c2C#N)cc1,70.9%,31.8%,84.9%,29.7%,110%,87.5%,30.6%,–,53.7%,–,96.4%,94.3%,85.7%,90%,61%,106%,76.6%,66.3%,–,61.6%
COc1ccc(C(=O)c2ccccc2CN2C(=O)c3ccccc3C2=O)cc1,103%,101%,105%,75.1%,104%,102%,102%,–,87%,–,97%,109%,105%,109%,101%,105%,105%,95.5%,91.8%,91.5%
CCn1c2ccc(O)cc2c2c(C)c3c[n+](C)ccc3c(C)c21,40.9%,73.7%,-32.6% (active),64.2%,45.6%,60.6%,85.2%,–,17.8%,–,32.4%,88.7%,52%,71.2%,53.8%,37.8%,-0.0943% (active),81%,21.2%,–
O=C1NC(=O)c2c(CCCSc3nc4ccccc4c(=O)n3CCc3ccccc3)cccc21,105%,16.3%,91.7%,70.6%,124%,69.9%,18.5%,–,81.3%,–,83.7%,–,60.7%,86.2%,97.4%,–,74.1%,79.8%,66.6%,96%

# — PubChem BioAssay (NCI)
